An excerpt weighted towards active compounds, which were near 2.2% of everything screened.
Ba/F3 V617F tox = loss of viability in JAK2V617F-driven Ba/F3 cells. Ba/F3 EpoR-JAK2V617F viability, ATP luminescence. inhibition, % at 5.6 µM. hit rate 1.1% among 220,000;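 active = inhibition above the campaign mean plus 3 SD over all tested compounds, cut at about 24% in these data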;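 note: cytokine-independent growth of Ba/F3 cells driven by EpoR plus mutant JAK2; 0% = DMSO-treated cells and 100% = JAK inhibitor I control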
KLF5 inh = inhibitors of KLF5 expression; inhibition, % at 5 µM; hit rate 0.23% among 290,000; DLD-1 KLF5 promoter-luciferase reporter, luminescence;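 active = inhibition above a per-plate limit of that plate's mean compound inhibition plus 3 SD, cut at about 60% in these data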;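 note: 0% = DMSO wells and 100% = LY294002 at 200 µM; higher means less KLF5 promoter-driven luciferase light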
BaF3 parental = counter-screen for JAK2V617F inhibitors: parental Ba/F3 viability inhibitors | AID 1486 | hit rate 1.1% among 220,000 | inhibition, % at 5.6 µM | CellTiter-Glo ATP luminescence;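 active = inhibition above a per-campaign cutoff, the mean inhibition of all tested compounds plus 3 SD, cut at about 27% in these data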;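 note: 0% = DMSO wells and 100% = JAK Inhibitor I control wells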
IEC-6 tox = counter-screen for KLF5 inhibitors: cytotoxicity in IEC-6 cells | IEC-6 cytotoxicity, luminescence viability | inhibition, % at 5 µM | hit rate 0.78% among 290,000 | AID 1825;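 note: 0% = plate median of test compound wells and 100% = cytotoxic reference compound wells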
aSyn 5UTR inh = MLPCN primary screen, SNCA 5' untranslated region | alpha-synuclein 5'UTR reporter, inhibitor activity | inhibition, % (tested at 7.5 µM) | hit rate 0.82% among 300,000 | AID 1813; in the data active = inhibition above about 60%;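 note: H4 neuroglioblastoma cells stably carrying SNCA 5'UTR luciferase fusion; 0% = DMSO wells and 100% = positive control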
APP 5UTR inh = APP translation inhibition. hit rate 0.82% among 190,000. SH-SY5Y APP 5'UTR-luciferase reporter, luminescence. inhibition, % at 2 µM;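 active = inhibition above a set limit, derived from the sample mean plus 3 SD, cut at about 45% in these data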
IEC-6 cytotox cf = IEC-6 cytotoxicity, confirmation assay | shares compounds with IEC-6 tox | AID 1907 | hit rate 63% among 1,900 | IEC-6 rat intestinal epithelial viability, luminescence | inhibition, % at 5 µM;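 note: 0% = vehicle and 100% = reference cytotoxic drug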
Active calls of the source: *; . = no result shown. Cut-off read from the data, not from the text of the source, unless noted: active = inhibition above about 22%; inactive = the rest.

SMILES	Ba/F3 V617F tox	KLF5 inh	BaF3 parental	IEC-6 tox	aSyn 5UTR inh	APP 5UTR inh	IEC-6 cytotox cf
CCn1c(=O)cc(OCC(=O)NCc2ccc(C)o2)c2ccccc21	2	-9	6	23*	25	8	13
COc1ccccc1NC(=O)c1ccccc1N(Cc1ccccc1)S(C)(=O)=O	.	-28	.	0	4	.	.
COc1cccc(OCc2cc(/C=N/Nc3ccc(C(=O)O)cc3)ccc2OC)c1	9	17	-3	28*	-92	.	55*
O=C(c1ccc(CS(=O)c2ccccc2Cl)o1)N1CCN(c2ccccc2)CC1 (stereo not given)	.	53	.	80*	110*	.	57*
O=C(O)CSc1cc(NS(=O)(=O)c2ccc(Cl)cc2)c2ccccc2c1O	.	-42	.	57*	21	.	-3
Cc1ccc2[nH]c3c(NCc4ccccc4)ncnc3c2c1	.	-13	.	30*	-95	.	17
COc1ccc(C(=O)NN=C2CCCC2)cc1OC	.	-32	.	8	-17	.	.
COc1ccc(-c2nn(-c3ccccc3)cc2/C=N/O)cc1OC	.	-54	.	27*	-5	.	14
COc1ccc(S(=O)(=O)Nc2cc3c(C(C)=O)c(C)oc3c3ccccc23)cc1	79*	52	78*	83*	82*	92*	55*
COc1ccc(C(=O)NC2CCSc3ccccc32)cc1F (stereo not given)	.	-19	.	-1	12	.	.
COc1cc(/C=C/c2noc(-c3ccccc3O)n2)cc(OC)c1OC	-2	-11	5	-5	-146	-52	.
O=C(CCc1ccccc1)Nc1ccc(Cl)cn1	67*	20	51*	68*	-314	75*	40*
CC(C)/C=C1\CC/C(=C\c2cccnc2)C1=O	-2	-35	5	-4	-62	19	.
O=C(CNC(=O)c1ccncc1)Nc1ccc(F)c(F)c1	.	-12	.	3	8	.	.
COc1ccc(CN2CCN(C(=O)Cn3nc(C)n4cccc4c3=O)CC2)c(OC)c1OC	.	-29	.	0	21	.	.
CC(C)N1CCc2c(sc(NC(=O)c3nc4ccccc4s3)c2C(N)=O)C1	4	-3	4	9	-58	-7	.
CC(/C=N/NC(=O)c1n[nH]c2c1CCC2)=C\c1ccccc1	83*	11	80*	86*	29	94*	62*
Cc1cc(NC(c2ccc(Cl)cc2)c2ccc3cccnc3c2O)no1 (stereo not given)	6	51	55*	39*	85*	79*	72*
CCO[C@@H]1OC(C(=O)NCc2nc3ccccc3[nH]2)=C[C@H](C2CC2)[C@H]1CCCO	2	38	34*	42*	-119	2	6
O=C(Nc1ccc2ccccc2c1)c1onc2c1CCCC2	-4	-133	4	-1	-71	-206	.
Cc1cc(C)cc(N(C(=O)c2csnn2)C(C(=O)NC2CCCC2)c2ccccn2)c1 (stereo not given)	.	-8	.	-4	3	.	.
COc1cc(CNCCCN2CCOCC2)cc(Br)c1OCc1ccc(Cl)cc1	30*	-19	73*	53*	-30	10	46*
COc1cc2ncnc(NCc3cc(F)ccc3F)c2cc1OC	.	4	.	37*	15	.	21
Cc1sc2ncnc(NCCCn3ccnc3)c2c1C	-1	-18	3	-4	0	-8	.
COc1ccc(/C=N/Nc2snc(SC)c2C#N)cc1OC	0	-21	3	41*	-146	-92	31*
Cc1cc(C)cc(NC(=O)c2ccc([N+](=O)[O-])o2)c1	95*	9	59*	103*	-31	71*	24*
COc1ccccc1N1CCN(C2CCCN(C(=O)CCN3CCCCO3)C2)CC1 (stereo not given)	.	-11	.	2	7	.	.
O=C(/C=C/c1cccnc1)c1cc(F)ccc1O	-2	-12	5	8	-42	.	.
O=C(Nc1ccc2oc(-c3ccncc3)nc2c1)c1ccc([N+](=O)[O-])o1	.	-17	.	95*	-118	.	17
COc1ccc(C(=O)c2ccc(N(C)C)cc2)c(OC)c1	50*	33	52*	54*	37	78*	53*

Source: PubChem
